BoNT-F LC inh = blocks Botulinum neurotoxin F light chain protease; inhibition, % at 10 µM; Multiplex microsphere protease cleavage assay, flow cytometry; AID 588497; 360,000 tested, 0.22% active; in the data active means inhibition above about 35%, passing the limit was not always enough; inconclusive means no clear call, values can overlap the other calls; further: plate controls were buffer without enzyme for full effect and enzyme alone for no effect
Autofluor counter = counter-screen for toxin protease inhibitors: compound fluorescence; compound autofluorescence counterscreen, microsphere flow cytometry; hits give high values; fluorescence intensity (test concentration not listed); 360,000 tested, 3.1% active; AID 624483; in the data active means fluorescence intensity above about 16000; inconclusive means no clear call, values can overlap the other calls
BoNT-A LC inh2 = BoNT A light chain protease inhibition | multiplex microsphere protease substrate cleavage, flow cytometry | 360,000 tested, 0.17% active | AID 588499 | inhibition, % at 10 µM; further: plate controls were buffer without enzyme for full effect and enzyme alone for no effect
3CLpro inhibitor = SARS-CoV 3CLpro protease inhibition. P0C6X7. recombinant SARS-CoV 3CLpro, quenched FRET peptide cleavage. inhibition, % at 6 µM. 290,000 tested, 0.14% active. AID 1706; in the data active means inhibition above about 12%
Anthrax LF prot = inhibitors of Bacillus anthracis lethal factor protease; P15917; multiplex microsphere protease cleavage assay, LF; inhibition, % at 10 µM; 360,000 tested, 0.12% active; further: plate controls were buffer without enzyme for full effect and enzyme alone for no effect
Target sequence (P15917 whole entry, looked up): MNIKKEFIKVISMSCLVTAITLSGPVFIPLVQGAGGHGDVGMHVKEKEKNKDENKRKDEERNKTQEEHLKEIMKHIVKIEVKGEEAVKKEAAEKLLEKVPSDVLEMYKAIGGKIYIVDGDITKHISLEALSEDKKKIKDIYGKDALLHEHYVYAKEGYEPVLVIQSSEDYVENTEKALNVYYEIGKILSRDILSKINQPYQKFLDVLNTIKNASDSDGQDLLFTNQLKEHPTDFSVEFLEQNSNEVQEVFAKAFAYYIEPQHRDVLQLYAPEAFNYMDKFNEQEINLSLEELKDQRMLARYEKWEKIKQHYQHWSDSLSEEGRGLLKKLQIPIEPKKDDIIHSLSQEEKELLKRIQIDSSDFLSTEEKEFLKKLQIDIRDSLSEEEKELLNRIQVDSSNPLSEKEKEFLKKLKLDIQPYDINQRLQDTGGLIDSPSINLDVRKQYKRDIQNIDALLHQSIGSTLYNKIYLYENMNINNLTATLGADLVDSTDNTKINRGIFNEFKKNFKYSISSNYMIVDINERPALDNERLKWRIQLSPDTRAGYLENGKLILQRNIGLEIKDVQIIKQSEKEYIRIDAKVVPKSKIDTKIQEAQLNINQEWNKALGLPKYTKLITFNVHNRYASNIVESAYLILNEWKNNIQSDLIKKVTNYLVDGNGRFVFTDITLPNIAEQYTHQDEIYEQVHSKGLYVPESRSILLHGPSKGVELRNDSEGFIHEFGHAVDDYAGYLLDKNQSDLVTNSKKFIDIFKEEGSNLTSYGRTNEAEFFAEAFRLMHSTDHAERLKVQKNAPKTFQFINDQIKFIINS
Active calls of the source: *; ? = inconclusive; . = not tested or not shown. Rows were chosen to be rich in hits. Some 3.5% of all compounds tested hit in one or more screens of this group. Unless noted, no stated cut-off is given here; in the data, active means inhibition above about 30%; inconclusive means no clear call, values can overlap the other calls; inactive means below that.

SMILES	BoNT-F LC inh	Autofluor counter	BoNT-A LC inh2	3CLpro inhibitor	Anthrax LF prot
COc1ccccc1S(=O)(=O)Cc1ccc(C(=O)NCCN2CCCC2)o1	-3	22371*	-1	-6	0
O=S(=O)(c1ccc(Cl)c(Cl)c1)N1CCc2nc3ccccc3n2CC1	-4	17740*	0	0	6
CN(Cc1ccc(C(C)(C)C)cc1)C(=O)C1CCN(C(=O)Nc2ccccc2)CC1	-4	?	-2	.	-4
O=C(C1CCC(=O)N1C1CCCC1)N1CCC2(CC1)OCCO2 (configuration not stated)	1	20240*	0	-2	-5
CN1CCN(CC(=O)N2N=C(c3cccs3)CC2c2ccco2)CC1 (configuration not stated)	-11	2734	-1	-2	-2
Cc1cc(N2CCC(C(=O)N3CCN(c4cccc(C)c4C)CC3)CC2)n2ncnc2n1	-6	17532*	-5	2	-6
Cc1ccc(C(=O)N/C(=C\c2cccs2)C(=O)NCCc2c[nH]c3ccccc23)cc1C	-6	16774*	-2	4	-3
CC1(c2ccccc2)CC(c2ccccc2)=C(C#N)C(=O)N1 (configuration not stated)	5	3518	0	.	0
O=C(CSc1nnc(CNc2ccc(F)cc2)o1)N1c2ccccc2Sc2ccccc21	0	20080*	2	11	-3
CCOC(=O)CSc1nc(C)cc(Oc2ccc(=O)n(C)n2)n1	-4	4483	-1	-1	-5
CCNc1ccc(Br)cc(C(=O)/C=C/c2ccccc2Cl)c1=O	19	16998*	52*	-2	45*
CN(Cc1nc2ccccc2n1C)c1ccccc1	.	.	.	1	.
O=C(Nc1ccn(Cc2c(F)c(F)c(F)c(F)c2F)n1)c1cccc(Cn2cc([N+](=O)[O-])cn2)c1	-8	7985	0	-1	-5
Cc1cc(NS(=O)(=O)c2ccc(NC(=O)c3ccco3)cc2)no1	0	3125	0	-5	0
C/C(=C\c1ccccc1)CN1CCN(C)CC1	3	4300	-2	-4	-13
O=C(CN1CCN(Cc2ccccc2)CC1)N/N=C/C=C/c1ccccc1[N+](=O)[O-]	0	2502	0	-1	0
CCC(Cc1ccccc1)NC(=O)CCNS(=O)(=O)c1cc(Br)cnc1N (configuration not stated)	-1	5649	0	-4	-2
CC1(C)NC(=O)N(CCSc2ccc(Cl)cc2)C1=O	3	19822*	2	5	-2
Cn1c(=O)cc(SCC(=O)NCCN2CCN(c3ccccc3F)CC2)c2cc(Cl)ccc21	2	22129*	?	-5	2
CC(=O)N1CCc2cc(S(=O)(=O)NCCC(=O)NC3CCCCCC3)ccc21	2	4984	0	-6	0
CCC1(CC)NC(=O)N(CC(=O)OC(C)C(=O)Nc2ccc(Cl)cn2)C1=O (configuration not stated)	-10	7634	-8	.	?
CCOc1ccc(NCC(=O)Nc2ccc(Cl)cc2C)cc1	-21	19405*	1	3	-11
Cc1ccc(OCC(=O)NN2C(=O)c3ccccc3C2=O)c(C)c1	2	3332	-1	6	1
COC(=O)c1ccc(CCc2cc(O)ccc2O)cc1	-9	3499	-1	.	-6
Cc1nn(C(C)c2n[nH]c(=S)n2-c2ccc(F)cc2)c(C)c1[N+](=O)[O-] (configuration not stated)	-6	17161*	-3	-5	-2
SMILES	BoNT-F LC inh	Autofluor counter	BoNT-A LC inh2	3CLpro inhibitor	Anthrax LF prot
NCCCCCC(=O)O	0	5817	1	.	7
Cc1ccc(C)c(NC(=O)c2nnn(Cc3ccccc3)c2N)c1	-8	4939	0	-4	-1
N#C/C(=C\C=C\c1ccccc1)c1nc(-c2ccc3c(c2)OCO3)cs1	10	3363	52*	5	21
COC(=O)c1cccc(NC(=O)c2ccc(S(=O)(=O)N3CCN(C)CC3)cc2)c1	-10	23982*	-4	-1	0
Cc1nn(Cc2cccc(C(=O)N3N=C(C(F)F)CC3(O)C(F)F)c2)c(C)c1[N+](=O)[O-] (configuration not stated)	-6	24863*	-4	6	0
COc1ccccc1NC(=O)CSc1nnc(COc2ccc(Cl)cc2)o1	0	5786	-1	-5	-1
Cc1ccc(CC(NC(=O)c2ccccc2)C(=O)NC(CC(C)C)C(=O)O)cc1 (configuration not stated)	-5	5008	-1	6	0
NNC(=S)NC1CCCCC1	-1	4613	0	3	-8
O=C1c2cc(S(=O)(=O)NCCCO)ccc2-c2ccc(S(=O)(=O)NCCCO)cc21	1	21753*	3	-1	-1
Cc1cc(S(=O)(=O)NC(C)C)ccc1OCC(=O)N1CCN(Cc2ccc3c(c2)OCO3)CC1	-6	6991	1	1	-2
COc1ccc(NC(=O)CSCC(=O)NCc2ccco2)cc1	-6	5297	0	.	-4
CCn1c(CSc2nc3ccccc3s2)nnc1SCC(=O)c1ccc2c(c1)OCCO2	-9	4130	1	-1	-5
COc1ccc(NC(=O)C2(C)CCN2Cc2ccccc2OC(F)F)cc1OC (configuration not stated)	5	3753	0	.	2
CCCNC(=O)c1c(N)n(Cc2ccc3c(c2)OCO3)c2nc3ccccc3nc12	4	23041*	4	-6	-2
COc1ccc(NC(=O)N2CCN(c3cccc(C(F)(F)F)c3)CC2)cc1OC	-4	19995*	-1	4	-4
CCCCc1cc(=O)oc2cc(C)cc(OCC(=O)O)c12	3	21248*	?	-5	-2
Nc1ncnc2nc(SCC(=O)N3CCN(c4ccccc4)CC3)[nH]c12	19	17350*	?	-4	-12
COc1ccc(CCNS(=O)(=O)c2ccc(-n3cnnn3)c(OC)c2)cc1OC	2	4231	-1	1	-2
Cc1ccc(CCNC(=O)CCNS(=O)(=O)c2ccc3c(c2)oc(=O)n3C)cc1	-3	9981	0	-6	-4
CCOC(=O)c1ccc(NC(=S)NCCCN2CCCCC2)cc1	0	22858*	?	1	0
COc1cc(NS(=O)(=O)c2ccc(NS(=O)(=O)c3ccc(C)cc3)cc2)nc(OC)n1	0	3958	0	-3	-4
COc1ccc(CCNC(=O)CC2Nc3ccccc3NC2=O)cc1 (configuration not stated)	-8	6877	0	5	-13
CC(=O)Nc1ccc(S(=O)(=O)NCCC(=O)OCc2nc(N)nc(Nc3ccccc3C)n2)cc1	0	4323	1	.	2
OCCN(Cc1ccccc1)Cc1ccccc1F	-6	11295	-1	-7	-5
CCCOc1ccc(-c2nc(C#N)c(N3CCC(C(N)=O)CC3)o2)cc1	-3	19961*	-2	-3	-4
SMILES	BoNT-F LC inh	Autofluor counter	BoNT-A LC inh2	3CLpro inhibitor	Anthrax LF prot
COc1ccc(CCNC(=O)C2CCCN(Cc3nc(-c4ccccc4C)oc3C)C2)cc1OC (configuration not stated)	-7	21174*	?	-5	-1
CCCOc1ccc(NC(=O)CC2C(=O)N(CC)C(=S)N2Cc2cccs2)cc1 (configuration not stated)	-8	21389*	-4	4	-4
Cc1cccn2c(=O)c(C=O)c(Sc3ncccn3)nc12	25	4521	1	-4	2
Nc1nc(NCc2ccco2)nc(N2CCCCCC2)c1[N+](=O)[O-]	-4	10296	-1	11	-4
COc1ccc(C2c3c4c(n(C)c3CCN2C)CCN(C)C4c2ccc(OC)cc2)cc1 (configuration not stated)	-1	16735*	-1	6	-2
O=C1C(c2ccc(F)cc2)N(CC2COc3ccccc3O2)C(=O)CN1C1CCCCC1 (configuration not stated)	8	10837	0	0	-3
